# Bioassay records deposited in PubChem by National Center for Advancing Translational Sciences (NCATS).
# In the library only some 2.9% were active in any assay of this set; here they are far more common.
# Rango complex inh: inhibitors of Rango-importin beta complex formation. Q14974. Rango CFP/YFP FRET sensor + importin beta, 45 min. Potency, µM (highest dose often 92.2 µM), without a hit: at the top dose inhibition of complex formation. actives 0.031% (n = 340,000). AID 540263;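 note: potency is the fitted concentration of half-maximal effect; 0% = DMSO wells and 100% = buffer wells lacking importin beta; nearly all actives have a fitted effect of over 15% in size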
# Target sequence (Q14974 whole entry, looked up): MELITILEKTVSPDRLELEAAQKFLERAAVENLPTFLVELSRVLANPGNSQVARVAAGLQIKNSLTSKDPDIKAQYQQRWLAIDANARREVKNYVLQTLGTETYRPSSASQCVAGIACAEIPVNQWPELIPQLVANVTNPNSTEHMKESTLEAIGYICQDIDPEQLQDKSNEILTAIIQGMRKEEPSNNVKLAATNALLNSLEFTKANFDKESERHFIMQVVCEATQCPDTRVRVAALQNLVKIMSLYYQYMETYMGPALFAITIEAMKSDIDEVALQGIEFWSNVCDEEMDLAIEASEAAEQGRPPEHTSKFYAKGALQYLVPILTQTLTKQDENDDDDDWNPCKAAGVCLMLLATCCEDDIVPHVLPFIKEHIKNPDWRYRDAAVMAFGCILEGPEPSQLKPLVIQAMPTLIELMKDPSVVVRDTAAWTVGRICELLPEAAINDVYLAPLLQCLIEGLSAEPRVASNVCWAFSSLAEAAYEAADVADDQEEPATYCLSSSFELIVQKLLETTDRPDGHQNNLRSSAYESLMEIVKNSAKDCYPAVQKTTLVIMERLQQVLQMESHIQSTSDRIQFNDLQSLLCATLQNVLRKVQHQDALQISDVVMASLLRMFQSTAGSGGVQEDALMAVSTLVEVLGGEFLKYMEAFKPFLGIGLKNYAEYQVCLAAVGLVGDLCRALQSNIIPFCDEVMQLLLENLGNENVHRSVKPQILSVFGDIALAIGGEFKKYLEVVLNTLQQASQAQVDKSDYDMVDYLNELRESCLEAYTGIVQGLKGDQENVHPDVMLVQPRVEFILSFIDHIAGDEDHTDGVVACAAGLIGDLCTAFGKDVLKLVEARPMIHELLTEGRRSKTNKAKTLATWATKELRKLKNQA
#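 FRET biosensor (snurportin 1 IBB flanked by EYFP and cerulean), 50 nM, with compound 5 min, then 0.125 microM importin beta in PBS, 1 mM DTT, 0.02% Tween-20, 0.1% BSA. CFP/YFP ratio read after 45 min at room temperature; pre-read flags interference.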
# Rango dissoc inh: inhibitors of RanGTP-induced Rango-importin beta complex dissociation | actives 0.071% (n = 340,000) | O95149+P62826 | Potency, µM (highest dose often 46.1 µM), for the others: at the top dose activity change, negative = inhibition | Biochemical FRET Rango-importin beta, RanGTP-induced dissociation | AID 540253; note: potency is the fitted concentration of half-maximal effect; % of control where 0% means no effect; nearly all actives have a fitted effect of over 45% in size
#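 Two FRET readings bracket the reaction: one 5 min after compound meets Rango–importin beta, another 45 min after RanGTP-RCC1 (0.6 uM Ran, 0.2 uM RCC1, 2 mM GTP) is added. Only the second defines inhibition.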
# MmCpn inh: blocks the Methanococcus maripaludis chaperonin Mm-Cpn; purified Mm-Cpn ATPase, ADP Transcreener TR-FRET; Potency, µM (titrated, usually from 76.9 µM), for the others: top-dose activity, negative = inhibition, hits mostly inhibitors; actives 0.031% (n = 330,000); active = well fitted inhibition curve with a large enough effect; inconclusive = small, poorly fitted or top-dose-only effect; note: potency is the fitted concentration of half-maximal effect; % is set by controls: 0 for no effect and ±100 for the full control effect; nearly all actives have a fitted effect of over 80% in size
#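 ATP (10 uM final) was added to archaeal chaperonin (25 nM final) after 10 min exposure to test compound at 37°C; after 30 min further incubation, ADP was detected by competitive TR-FRET.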
# TSG101-PTAP inh: blocks PTAP/TSG101 interaction to inhibit HIV-1 budding. Q99816. Fluorescence polarization, FITC-PTAP peptide / Tsg101 binding. Potency, µM (series often up to 115 µM), without a hit: at the highest dose activity change, negative = inhibition, usual class: inhibitors. 340,000 tested, under 10 active; active = well fitted inhibition curve with a large enough effect in the main read-out, with a control signal flat, not every such curve was filed as active; inconclusive = small, poorly fitted or top-dose-only effect, or effect the other way, or a change in a side signal; inactive = no such curve, though single readings can be large or run the other way; note: potency is the fitted concentration of half-maximal effect; % of control where 0% means no effect
#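 Fluorescence polarization binding of Tsg101 binding domain (10 uM final) to FITC-labeled PTAP peptide (50 nM final) in HEPES pH 7.5 buffer with NaCl, Tween 20, EDTA, TCEP. Compounds added before peptide; binding 20 min at RT.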
# DRD3 antagonist: antagonists of human D3 dopamine receptor; P35462; D3R cells, DiscoveRx beta-arrestin luminescence, antagonist mode; hits give low values; max response, negative = inhibition, %; actives 2.5% (n = 360,000); AID 652054; in the data active = max response below about -50%; inconclusive = no clear call, values can overlap the other calls; note: % is set by controls: 0 for no effect and ±100 for the full control effect
#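 Cells expressing the human receptor were seeded at 1500 cells/well, incubated overnight at 37 degrees C in 5% CO2, then exposed to library compounds with dopamine controls for 90 minutes at 37 degrees C before luminescent detection.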
# DRD3 agonist: agonists of human D3 dopamine receptor; max activation, %; actives 0.58% (n = 410,000); P35462; D3R DiscoveRx beta-arrestin cells, luminescence, 90 min; in the data active = max activation above about 30%; note: 0% is about no effect
#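 Cells at 1500/well, incubated overnight, then treated with pinned compounds (dopamine as control) for 90 min at 37 degrees C. DiscoveRx reagent added for 30 - 60 minutes at room temperature; luminescence read.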
# An asterisk follows results filed as active; ? = inconclusive; nt = no result shown. Unless noted, calls come from the whole dose curve.
SMILES,Rango complex inh,Rango dissoc inh,MmCpn inh,TSG101-PTAP inh,DRD3 antagonist,DRD3 agonist
Cc1ccc(Nc2cc(C)nn2-c2nc(C)cc(=O)[nH]2)cc1,4%,-13%,2%,-7%,-67*,0
CCn1ncc(S(=O)(=O)N2CCN(c3cccc(OC)c3)CC2)c1C,-1%,18%,0%,-1%,-26,-20
Clc1ccc(N2CCN(Cc3ccc(Br)o3)CC2)cc1,2%,-14%,1%,-3%,-52*,-22
CCOc1ccc(NC(=O)N2CCC(CN3CCCCCC3)CC2)cc1,nt,nt,nt,nt,nt,-10
CCC[C@@H](CN1CCC[C@H]1CN1C(N)=NC[C@@H]1Cc1ccccc1)N1C[C@@H]([C@H](C)CC)N(CCc2ccc(Cl)c(Cl)c2)C1=N,0%,2%,-1%,-4%,-64*,-47
CCOC(=O)[C@@H]1[C@H]2COc3ccc(Br)cc3[C@@H]2N2C(=O)N(c3ccc(Br)cc3)C(=O)[C@]12C,0%,7%,3%,-1%,4,7
COc1cccc(CNC(=O)C2CCCCN2S(=O)(=O)c2ccc(F)cc2)c1 (stereo not given),nt,nt,nt,nt,nt,-12
Cc1cc(C)c(CN2C(=O)c3ccccc3S(=O)(=O)c3ccc(C(=O)OCC4CCCO4)cc32)c(C)c1 (stereo not given),nt,nt,nt,nt,nt,0
O=C(CCCN1CCC(C(O)c2ccc(F)cc2)CC1)c1ccc(F)cc1 (stereo not given),nt,nt,nt,nt,-80*,-16
CCOc1ccc(NC(=O)Cc2c(O)c3ccccc3[nH]c2=O)cc1,-3%,0%,-1%,-5%,-63*,-13
CC(CN(C)Cc1ccccc1)OC(=O)c1ccc(F)cc1 (stereo not given),0%,-7%,0%,0%,-69*,-13
CCCOc1ccc(CCc2n[nH]c(=S)n2Cc2ccccc2)cc1,-1%,1%,3%,-8%,-55*,0
CCCCC(=O)Nc1cccc(NC(=O)c2ccccc2Br)c1,5%,-13%,-2%,nt,-61*,1
CC(=O)C1=C(O)C(=O)N(CCc2c[nH]c3ccccc23)C1c1cccc(O)c1 (stereo not given),-1%,4%,-1%,-4%,?,4
C[C@H](NC(=O)c1nc[nH]c1C(=O)NCCCCCNC(=O)OC(C)(C)C)C(=O)OCc1ccccc1,-2%,-17%,nt,1%,171,65*
O=C(NCCN1CCN(C(=O)c2ccc(F)cc2)CC1)c1ccc(F)cc1,-1%,-1%,0%,-2%,-79*,-10
COc1ccc(Cl)cc1NC(=O)c1cc2nc(-c3ccc(C)cc3)cc(C(F)(F)F)n2n1,nt,nt,nt,nt,nt,2
COc1ccc(NC(=O)c2cc(C3CCCCN3C(=O)C3CC3)on2)c(C)c1 (stereo not given),nt,nt,nt,nt,-111*,-23
CN(CC(=O)Nc1ccc(Cl)cc1)C(=O)CCc1ccccc1,-2%,-10%,1%,-7%,-2,-8
COc1ccc(Cl)cc1CN1CCN(c2nc(C)cc(C)c2C#N)CC1,?,-16%,-2%,-25%,-11,-28
O=S(=O)(Nc1ccc(F)c(Cl)c1)c1ccc(Br)s1,nt,nt,nt,nt,nt,6
O=C(CCN1CCN(Cc2ccccc2)CC1)Nc1cccc(Cl)c1,-3%,-3%,-1%,-6%,-59*,0
COc1cc(/C=N/NC(=O)c2cc(-c3ccc4c(c3)OCO4)n[nH]2)ccc1O,-3%,9%,1%,-1%,38,61*
O=C(NCCCN1CCc2ccccc2C1)C1CCN(S(=O)(=O)N2CCC3(CC2)OCCO3)CC1,-1%,17%,1%,-2%,-65*,-12
Cc1onc(C(=O)NN)c1-c1csc(COc2ccc(Cl)cc2)n1,0%,-3%,0%,1%,4,44*
SMILES,Rango complex inh,Rango dissoc inh,MmCpn inh,TSG101-PTAP inh,DRD3 antagonist,DRD3 agonist
O=C(O)c1ccccc1NC(c1ccccc1)c1ccc2cccnc2c1O (stereo not given),2%,-6%,nt,-4%,-95*,-2
Cc1ccc(NC(=O)c2cc(-c3cc(Cl)ccc3O)n[nH]2)cc1C,1%,-10%,?,1%,46,3
CCN1CCN(CC(=O)c2c[nH]c3ccccc23)CC1,0%,-10%,1%,-1%,-19,-5
Cc1ccc2c(c1)sc1nc(-c3cc4cc(Cl)ccc4oc3=O)cn12,nt,nt,nt,nt,nt,11
Cn1nnnc1SCCCNCc1cccc(OCc2ccc(F)cc2)c1,nt,nt,nt,nt,nt,-27
Cc1noc(-c2ccccc2OCC(=O)Nc2cccc([N+](=O)[O-])c2)n1,nt,nt,nt,nt,nt,1
CN(C)c1ccc(NC(=O)CN2CCN(CC(=O)Nc3ccc(Br)cc3)CC2)cc1,nt,nt,nt,nt,nt,7
O=C1N/C(=N/NC(=O)c2cccc3ccccc23)S/C1=C\c1ccccc1OCc1ccccc1,?,?,3%,-4%,-59*,6
O=C(NCCNc1ccc([N+](=O)[O-])cc1)c1ccccc1Cl,nt,nt,nt,nt,?,-12
COc1ccc(/C=N/n2c(=S)n(C)c3ccccc32)cc1OC,-1%,3%,-2%,-1%,47,63*
Cc1cc(=O)n2[nH]c(=O)c(N=Nc3ccccc3)c2[nH]1,-1%,16%,-3%,-3%,-84*,-4
COC(=O)c1c(NC(=O)c2c(OC)cccc2OC)sc2c1CCCC2,nt,nt,nt,nt,nt,7
CCOc1ccc(OCCOCCN2CCCC2)cc1,-2%,-15%,-1%,-4%,6,6
Cc1ccc(N2CCN(CCCN3C(=O)C4CCCN4C3=O)CC2)cc1 (stereo not given),0%,-14%,2%,0%,-27,-15
Cc1ccc(NNC(=O)c2ccno2)c(C)c1,0%,-6%,-1%,3%,2,35*
COc1cccc(CNc2nc3ccccc3n2CCN2CCCCC2)c1,7%,34%,0%,-4%,?,-42
COc1cccc(N(C(=O)c2ccco2)c2nc(-c3sc(NC(=O)c4ccco4)nc3C)cs2)c1,?,-4%,?,-5%,77,32*
COc1ccc(-c2cc(C(=O)NCC3CCCCC3)[nH]n2)c(C)c1,nt,nt,nt,nt,-79*,-31
Cc1ccc2scc(N3CCN(c4ccc(F)cc4)CC3)c(=O)c2c1,nt,nt,nt,nt,nt,-17
COc1cc(-c2ccc3c(=O)c4ccccc4n(C)c3c2)cc(OC)c1OC,?,?,-8%,-9%,149,68*
CCOC(=O)[C@H]1[C@H]2COc3ccc(OC)cc3[C@@H]2N2C(=O)CN(CCc3c[nH]c4ccccc34)C(=O)[C@@]12C,0%,-13%,-2%,0%,-3,58*
